DRD3 agonist: qHTS of D3 Dopamine Receptor Agonist: qHTS; max activation, %; 410,000 tested, 0.58% active; AID 652048, 2013; D(3) dopamine receptor (Homo sapiens), P35462; D3R DiscoveRx beta-arrestin cells, luminescence, 90 min; in the data active means max activation above about 30%
Target sequence (P35462 whole entry, looked up): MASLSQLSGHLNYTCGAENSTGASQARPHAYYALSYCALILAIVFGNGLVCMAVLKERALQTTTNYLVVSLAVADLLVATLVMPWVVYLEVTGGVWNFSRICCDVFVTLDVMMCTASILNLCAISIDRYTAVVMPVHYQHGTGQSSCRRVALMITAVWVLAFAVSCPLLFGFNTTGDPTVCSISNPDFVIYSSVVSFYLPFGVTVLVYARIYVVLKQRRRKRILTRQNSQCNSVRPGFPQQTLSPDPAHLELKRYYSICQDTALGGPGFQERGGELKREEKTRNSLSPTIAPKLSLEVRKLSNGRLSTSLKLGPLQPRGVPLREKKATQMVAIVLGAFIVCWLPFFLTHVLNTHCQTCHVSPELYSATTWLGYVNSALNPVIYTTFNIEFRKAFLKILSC
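Agonist mode: compounds and dopamine controls were applied to plated cells for 90 min at 37 degrees C after an overnight attachment at 1500 cells/well. Luminescent read-out followed 30 - 60 minutes at room temperature with DiscoveRx detection reagent.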
a7 integrin act: qHTS for Activators of Integrin-Mediated Alleviation for Muscular Dystrophy. Potency, µM (top dose mostly 38.3 µM), actives largely listed as activators. alpha7betagal myoblasts, beta-gal FDG fluorescence, 48 h. AID 624291, 2012. 350,000 tested, 0.064% active; further: nearly all actives have a fitted effect of over 60% in size
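alpha7betagal+/- myoblasts (passage 13, 250/well) treated 48 h at 37C with compounds at 1:260 dilution of DMSO stock. Lysed, then beta-galactosidase activity read as FDG fluorescence (ex 480/em 540) after 30 min, with pre-read for autofluorescence.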
ATXN2 expr inh: Primary qHTS for Inhibitors of ATXN expression; Potency, µM (highest dose often 57 µM), hits mostly inhibitors; HEK-293 ATXN2-luciferase reporter, luminescence, 24 h; 360,000 tested, 0.72% active; further: nearly all actives have a fitted effect of over 55% in size
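qHTS (up to 57 uM final) was run with 24 h compound exposure of reporter cells at 37 °C. Each well was multiplexed: SteadyGlo luminescence measured ATXN2-luciferase expression after a fluorogenic Gly-Phe-AFC viability readout (25 uM final).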
IL-1B inflam inh: qHTS for Inhibitors of Inflammasome Signaling: IL-1-beta AlphaLISA Primary Screen; THP-1 LPS/ATP IL-1B secretion, AlphaLISA, 16 h; stronger effect = lower value; activity change, % at 57.5 µM; 360,000 tested, 4.7% active; AID 743279, 2014; in the data active means activity change below about -50%; inconclusive means mostly about -30% to -49%
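THP-1 cells pretreated 1 hr with compounds (up to 57.5 uM final), then stimulated with LPS (250 ng/mL final) plus ATP (1.25 mM final); secreted IL-1B measured by AlphaLISA after 16 hr, decreased signal indicating inhibition.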
D3 antag: qHTS of D3 Dopamine Receptor Antagonist: qHTS | D(3) dopamine receptor (Homo sapiens), P35462 | D3R cells, DiscoveRx beta-arrestin luminescence, antagonist mode; stronger effect = lower value | max response, negative = inhibition, % | 360,000 tested, 2.5% active | AID 652054, 2013; in the data active means max response below about -50%; inconclusive means no clear call, values can overlap the other calls
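Cells plated overnight at 1500 cells/well, then exposed to library compounds with dopamine controls for 90 minutes at 37 degrees C. DiscoveRx reagent added for 30–60 minutes at room temperature; luminescence read, quantitative HTS format.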
ATXN viability: Viability Counterscreen for Primary qHTS for Inhibitors of ATXN expression; S2 cells (HEK-293 line with an ATXN2-luciferase reporter) viability, CellTiter-Fluor protease fluorescence, 24 h; Potency, µM (doses to about 56.7 µM), most hits filed as cytotoxic; 400,000 tested, 0.49% active; AID 651635, 2014; further: nearly all actives have a fitted effect of over 40% in size
Of the large screens only hits and unclear results are named; the others gave an inactive call. Rows were chosen to be rich in hits. Some 7% of all compounds tested hit in one or more screens of this group. Unless noted, the call rests on the fitted dose curve; in most records, active means well fitted curve in the direction sought with a large enough effect; inconclusive means small, poorly fitted or top-dose-only effect, or another doubt; inactive means no such curve, though single readings can be large; an effect the other way counts as inactive or inconclusive.

Cc1ccccc1NC(=O)Cn1nc(-c2ccc(Cl)s2)ccc1=O	none
COc1ccc2cc3cc(C(=O)NCCCN4CCc5ccccc5C4)sc3nc2c1	IL-1B inflam inh inconclusive, D3 antag -65.1
O=C(NCCCN1CCOCC1)c1cc(-c2ccc(F)cc2)no1	none
c1ccc(Nc2nc(N3CCCC3)nc(N3CCCC3)n2)cc1	none
NS(=O)(=O)c1ccc(NC(=O)COC(=O)c2ncc(Cl)c(Cl)c2Cl)cc1	IL-1B inflam inh -62.3, ATXN viability inconclusive
CC(=O)C1=C(c2ccc(Cl)cc2)N(C(C)=O)n2c(nnc2C2CCCCC2)S1	none (no result: a7 integrin act, ATXN2 expr inh, IL-1B inflam inh, D3 antag, ATXN viability)
Nc1c([N+](=O)[O-])cc2c3c(cccc13)CC2	D3 antag -73.5, ATXN viability inconclusive (no result: a7 integrin act)
CCOc1ccc(S(=O)(=O)N2CCCCC2)cc1NC(=O)Cc1cc(OC)c(OC)c(OC)c1	none (no result: ATXN2 expr inh)
O/N=C/CCn1c(=S)sc2ccccc21	D3 antag -51
CCC1(c2ccccc2)NC(=O)N(CC(=O)NNC(=O)CCN2CCN(c3ccccc3)CC2)C1=O (stereo not given)	D3 antag -56
CCOc1ccc(/C=N/NC(=O)C(OC)c2ccccc2)cc1 (stereo not given)	none
CCCCCCCNC(=O)C1(CC2CC(c3cccc(Br)c3)=NO2)CCN(C(=O)C2(C)CC2)CC1 (stereo not given)	ATXN2 expr inh inconclusive, IL-1B inflam inh -59.5, ATXN viability inconclusive
Cc1ccc2nc(NCc3ccccc3)[nH]c2c1	IL-1B inflam inh -73, ATXN viability inconclusive
O=C(COc1ccccc1)OCc1cc(=O)n2nc(C3CC3)sc2n1	DRD3 agonist 74.2 (no result: a7 integrin act, IL-1B inflam inh, D3 antag)
COc1ccc(S(=O)(=O)c2c(N)n(Cc3ccco3)c3nc4ccccc4nc23)cc1	D3 antag -71
CC(C)[C@@H](C(=O)N1CCN(Cc2ccc3c(c2)OCO3)CC1)n1nnc2ccccc2c1=O	none
CCc1ccc(-n2nc(CO)c(C(=O)NC)n2)cc1	none (no result: a7 integrin act, ATXN2 expr inh, IL-1B inflam inh, D3 antag, ATXN viability)
O=C1CS/C(=C\[N+](=O)[O-])N1c1ccccc1	D3 antag -71
COc1ccc(CN2C(=O)C(CC(C)C)Nc3ncnc(N4CCN(c5ccccn5)CC4)c32)cc1 (stereo not given)	IL-1B inflam inh -57.7, ATXN viability inconclusive
Cc1ccc(C(=O)Nc2ccc(N3CCN(C(=O)c4cccs4)CC3)cc2)c(Cl)c1	ATXN2 expr inh inconclusive, IL-1B inflam inh -65, ATXN viability inconclusive
O=C(O)c1cc2ccccc2c(Cc2cc3ccccc3c(C(=O)O)c2O)c1O (tested in a mixture with another compound)	none (no result: DRD3 agonist, a7 integrin act, ATXN2 expr inh, IL-1B inflam inh, D3 antag)
Cc1ccc2c(c1)C(=O)C(=O)N2Cc1ccc(Cl)cc1	D3 antag -64, ATXN viability inconclusive
CC(C)c1ccc(NC(=S)Nc2ccc3cn[nH]c3c2)cc1	none
Cc1cccc(CN2C(=O)N/C(=C/c3ccc(C)s3)C2=O)c1	none
Clc1ccc(-n2ncc3c(NC4CCCC4)ncnc32)cc1	none (no result: a7 integrin act, IL-1B inflam inh, D3 antag)
Cc1cc([N+](=O)[O-])c(C(C)(C)C)cc1N	none
O=C(N/N=C/c1c(O)ccc2ccccc12)C(=O)N1CCCC1	none (no result: ATXN2 expr inh)
Cc1cc([N+](=O)[O-])ccc1NC(=O)Cc1ccc(F)cc1	IL-1B inflam inh -59
Cc1ccc([C@@H]2CC=C(C(=O)O)[C@H](c3ccc(C(C)(C)C)cc3)N2S(=O)(=O)c2ccc(C)cc2)cc1	DRD3 agonist 30.2, ATXN2 expr inh inconclusive, ATXN viability inconclusive
CCOC(=O)C1CCN(C(=O)COc2ccc(Br)cc2Br)CC1	IL-1B inflam inh -66
CCc1c(C)sc(NC(=O)c2cc(-c3ccc(OC)c(OC)c3)on2)c1C#N	none
CCCc1[nH]nc2c1C(c1ccc(OC(=O)N3CCOCC3)cc1)C(C#N)=C(N)O2 (stereo not given)	IL-1B inflam inh inconclusive
O=C1c2ccccc2-c2n[nH]c(=O)c3ccc(N4CCCCC4)c1c23	IL-1B inflam inh -94.3, ATXN viability inconclusive
O=C(O)CCCNc1cc(N2CCN(C3CCCCC3)CC2)c2noc3c2c1C(=O)c1ccccc1-3	none (no result: a7 integrin act, IL-1B inflam inh, D3 antag)
CCN(CC)CCCn1c2c(c(SCC(=O)Nc3ccc(F)c(F)c3)nc1=O)CCC2	none
c1ccc2c(c1)OCC(c1csc3ncnc(N4CCCCC4)c13)O2 (stereo not given)	D3 antag inconclusive
COc1ccc(-c2cc(C(F)(F)F)n3nc(C(=O)Nc4sc5c(c4C(=O)OC(C)C)CCCC5)cc3n2)cc1OC	none (no result: a7 integrin act, IL-1B inflam inh, D3 antag)
O=C(NC1CCCc2ccccc21)c1cncc(Br)c1 (stereo not given)	none
COc1ccc(C2CC(c3ccc(C)cc3)=NN2C(=O)c2ccccc2)cc1 (stereo not given)	IL-1B inflam inh inconclusive (no result: ATXN2 expr inh)
Cc1ccc(S(=O)(=O)NCCCN2CCCC2)cc1	D3 antag -53
O=C(Nc1nnc(-c2cccs2)o1)c1ccc(S(=O)(=O)N2CCOCC2)cc1	ATXN2 expr inh inconclusive
O=C(O)CC1CCC(=C(Cl)Cl)C1 (stereo not given)	ATXN2 expr inh inconclusive, IL-1B inflam inh -74, ATXN viability inconclusive
Cc1[nH]c2ccccc2c1/C=N/NC(=O)c1cc(C(C)(C)C)[nH]n1	D3 antag -59
O=C(c1cc(C2CC2)nc2ccc(Br)cc12)N1N=C(C(F)F)CC1(O)C(F)F (stereo not given)	ATXN2 expr inh inconclusive, IL-1B inflam inh inconclusive, D3 antag -62, ATXN viability inconclusive
CCC1CCCCN1S(=O)(=O)c1ccc(C(=O)Nc2nnc(C3CC3)o2)cc1 (stereo not given)	ATXN2 expr inh inconclusive
COC(=O)c1c(-c2ccc(SC)cc2)sc2ccc(OC)cc12	DRD3 agonist 38
CCC(Oc1ccccc1)C(=O)N(CC)CC(=O)NCc1ccc(F)cc1 (stereo not given)	none
CCN(CC)CCCCN1c2ccccc2Sc2ccccc21	ATXN2 expr inh inconclusive, IL-1B inflam inh -70, D3 antag -107, ATXN viability inconclusive
O=C1CCCC2=C1C(c1ccncc1)c1c(nc(SCc3ccccc3)[nH]c1=O)N2 (stereo not given)	IL-1B inflam inh -51.5
Cc1ccc(-c2[nH]ncc2CNCCc2cnn(-c3ccccc3)c2)cc1C	ATXN2 expr inh inconclusive, IL-1B inflam inh -60
CCN1CCN(c2ccc(NC(=O)c3ccc([N+](=O)[O-])o3)cc2Cl)CC1	IL-1B inflam inh -107, D3 antag -72, ATXN viability inconclusive
CNC(=O)c1cc2c(cn1)[nH]c1ccccc12	none (no result: a7 integrin act)
CCOC(=O)C1CCCN(CCC(C)c2ccccc2)C1 (stereo not given)	D3 antag -61
Cc1ccc([N+](=O)[O-])cc1NC(=O)C(C)N1CCCCC1 (stereo not given)	none
